For 28 compounds, outcome and AC50 results are on record in PubChem BioAssay (EPA / NIEHS).

A short description of assay [1]: ATG_E_Box_CIS: Attagene CIS-FACTORIAL HepG2 Assay for human Enhancer Box (E-box) (AID 2282936). The settings on record: HepG2 E-box cis-reporter transcription, actives raise or lower the signal. The method in brief:
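First, HepG2 cells receive multiple cis-regulated reporter constructs by transient transfection. Next, chemicals are applied for 24 h. Finally, reporter mRNA is quantified via RT-PCR and capillary electrophoresis, with DMSO as baseline.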

Assay [2] is described as follows: ATG_M_61_CIS: Attagene CIS-FACTORIAL HepG2 Assay for M61 Transcription Factor (Internal Marker) (AID 2282937). To be noted: HepG2 Attagene CIS-FACTORIAL M61 internal marker reporter; actives raise or lower the signal. The method in brief: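 HepG2 cells transiently transfected with multiplexed cis-promoter reporter units reporting endogenous transcription factor activity, measured 24 h after dosing. Reporter mRNA quantified by RT-PCR and capillary electrophoresis; bidirectional fit against DMSO baseline.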

A short description of assay [3]: ATG_EGR_CIS: Attagene CIS-FACTORIAL HepG2 Assay for human Early Growth Response 1 (EGR1) (AID 2282938). To be noted: HepG2 Attagene CIS-FACTORIAL EGR reporter mRNA; actives raise or lower the signal. The gist of the method: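 HepG2 cells transiently transfected with cis-element-driven multiplexed reporter units, dosed for 24 h. EGR1-element reporter mRNA quantified by RT-PCR, 6-FAM labelling, HpaI digestion and capillary electrophoresis; bidirectional fit versus DMSO.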

Assay [4] can be described thus: ATG_M_19_CIS: Attagene CIS-FACTORIAL HepG2 Assay for M19 Transcription Factor (Internal Marker) (AID 2282939). The settings on record: HepG2 Attagene CIS-FACTORIAL M19 internal marker reporter; actives raise or lower the signal. The method in brief:
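Chemical-treated HepG2 (24 h) with MRTU constructs; reporter transcripts detected by fluorescent RT-PCR fragment analysis on capillary electrophoresis. Internal background marker, DMSO as baseline.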

The nature of assay [5]: ATG_ERE_CIS: Attagene CIS-FACTORIAL HepG2 Assay for Estrogen Response Element (ERE) (AID 2282940). The settings on record: HepG2 ERE cis-reporter, Attagene RNA transcript; actives raise or lower the signal. The method in brief: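 Human liver cells (HepG2) bearing transiently transfected, promoter-regulated reporter units were exposed 24 h. Reporter mRNA induction was detected by capillary electrophoresis of labelled RT-PCR products and fitted bidirectionally to DMSO.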

A short description of assay [6]: ATG_Ets_CIS: Attagene CIS-FACTORIAL HepG2 Assay for human Erythroblast Transformation Specific (ETS) (AID 2282941). The settings on record: HepG2 ETS cis-reporter transcription, actives raise or lower the signal. The method in brief: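 Steps: transfect HepG2 with multiple reporter units; treat compound 24 h; isolate RNA, DNase-treat, reverse-transcribe; PCR-amplify, label with 6-FAM, digest with HpaI; separate by capillary electrophoresis. Activity fitted both directions versus DMSO.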

The nature of assay [7]: ATG_FoxO_CIS: Attagene CIS-FACTORIAL HepG2 Assay for human Forkhead box O (FoxO) (AID 2282943). The settings on record: HepG2 Attagene cis-reporter, FoxO element, mRNA; actives raise or lower the signal. The gist of the method:
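Transfected HepG2 reporter cells exposed to test chemical for 24 h; reporter RNA measured by reverse transcription, PCR and fluorescent capillary electrophoresis; curves fitted for increases and decreases against DMSO.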

Assay [8] can be described thus: ATG_GLI_CIS: Attagene CIS-FACTORIAL HepG2 Assay for human Zinc Finger Protein GLI1 (AID 2282945). The settings on record: HepG2, Attagene cis-factorial reporter mRNA, GLI element; actives raise or lower the signal. The method in brief:
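Transiently transfected HepG2 cells report endogenous transcription factor activity via cis-element-driven reporter units. After 24 h compound exposure, reporter mRNA was measured by RT-PCR with capillary electrophoresis; bidirectional fitting against DMSO baseline.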

Assay [9] deals with Hepatocyte nuclear factor 3-beta (Homo sapiens) (UniProt Q9Y261). The assay can be described thus: ATG_FoxA2_CIS: Attagene CIS-FACTORIAL HepG2 Assay for human Forkhead box A2 (FOXA2) (AID 2282942). The settings on record: HepG2 cis-reporter transcription factor activity, 24 h; actives raise or lower the signal. The gist of the method: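 HepG2 transiently transfected with a multiplexed cis-promoter reporter library read endogenous FOXA2 activity. After 24 h compound exposure, reporter mRNA was quantified by RT-PCR, HpaI digestion and capillary electrophoresis. Bidirectional fit against DMSO.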
Chain of Hepatocyte nuclear factor 3-beta (Homo sapiens) (Q9Y261 whole entry, looked up): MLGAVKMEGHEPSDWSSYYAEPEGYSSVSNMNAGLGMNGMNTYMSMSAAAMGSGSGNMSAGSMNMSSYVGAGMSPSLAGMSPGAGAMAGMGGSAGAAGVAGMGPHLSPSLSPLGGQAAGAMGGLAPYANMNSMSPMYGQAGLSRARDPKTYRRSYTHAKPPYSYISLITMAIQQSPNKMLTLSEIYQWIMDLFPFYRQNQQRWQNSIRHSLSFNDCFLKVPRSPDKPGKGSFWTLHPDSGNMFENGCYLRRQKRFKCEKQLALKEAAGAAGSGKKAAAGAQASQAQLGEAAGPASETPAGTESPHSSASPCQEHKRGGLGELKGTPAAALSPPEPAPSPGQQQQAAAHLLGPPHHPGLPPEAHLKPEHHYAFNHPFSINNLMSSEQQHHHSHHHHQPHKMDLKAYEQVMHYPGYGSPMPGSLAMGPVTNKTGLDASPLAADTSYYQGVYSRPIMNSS

Assay [10] in a line: ATG_GATA_CIS: Attagene CIS-FACTORIAL HepG2 Assay for human GATA Binding Protein (AID 2282944). To be noted: HepG2 GATA cis-element reporter, Attagene multiplex mRNA; actives raise or lower the signal. The gist of the method:
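Transfected cis-reporter HepG2 cells were treated with chemicals for 24 hours. Total RNA was then converted to cDNA, amplified with reporter-specific primers and analysed by fluorescent capillary electrophoresis, using DMSO-treated wells as baseline.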

Calls of active or inactive are those of the source. The calls were made as follows: active = hit-call score of the fitted dose curve at least 0.9, where 1 is the maximum; inactive = score below 0.9.

On to `CCCCCCCCCCCCCC(=O)O`, for which the result in [1], in assay [2], in assay [3], in assay [4], in assay [5] and in assay [6] was inactive. In addition, the outcome in assay [7] and in assay [8] was inactive.
`CC(CCO)CCCC(C)(C)O` (stereo not given): the result in [1], in assay [2], in assay [3], in assay [4], in assay [6] and in assay [9] was inactive. Besides, the call in assay [7], in assay [10] and in assay [8] was inactive.
As usually defined, the AC50 is the midpoint of the concentration-response curve, whichever way the signal moves. In the case of `Cc1ccc(C(=O)c2cc(O)c(O)c([N+](=O)[O-])c2)cc1`, in assay [1], the AC50 is 27 µM (active). Moreover, the call in assay [2], in [3], in assay [4], in assay [6], in assay [9] and in assay [7] was inactive. In addition, the outcome in [10] and in assay [8] was inactive.
As for `CC(C)(COC(=O)c1ccccc1)COC(=O)c1ccccc1`, the outcome in [1], in assay [2], in [3], in assay [4], in [6] and in assay [9] was inactive. The compound was called inactive in [7], in assay [10] and in assay [8].
Turning to `O=C(OCc1ccccc1)C(=O)OCc1ccccc1`, the outcome in assay [1], in assay [2], in assay [3], in assay [4], in assay [5] and in assay [6] was inactive. The result in assay [10] and in assay [8] was inactive.
For `Cc1cccc(C)c1[N+](=O)[O-]`, the result in [1], in [2], in [3], in assay [4], in assay [6] and in [9] was inactive. The result in assay [7], in assay [10] and in assay [8] was inactive.
Turning to `C=CC(C)(O)CCC=C(C)CCC=C(C)C` (stereo not given), the AC50 in assay [1] is 131 µM (active); in assay [2], 166 µM (active); in assay [3] it was 100 µM (active); in assay [4] it was 176 µM (active); in assay [6], 164 µM (active); in [8], 178 µM (active). In addition, the compound was called inactive in assay [9], in assay [7] and in [10].
With `CNCCO`, the outcome in assay [1], in [2], in assay [3], in assay [4], in assay [6] and in assay [9] was inactive. The outcome in [7], in assay [10] and in assay [8] was inactive.
Turning to `CCN(CC)c1ccc(C(=C2C=CC(=[N+](CC)CC)C=C2)c2ccc(S(=O)(=O)O)cc2S(=O)(=O)[O-])cc1`, the outcome in assay [1], in assay [2], in assay [3], in [4], in [6] and in assay [9] was inactive. Also, the outcome in [7], in assay [10] and in assay [8] was inactive.
Regarding `COc1cc(C(C)(C)C)c(O)c(C(C)(C)C)c1`, the result in assay [1], in assay [2], in assay [3], in assay [4], in [6] and in assay [9] was inactive. In addition, the compound was classed as inactive in [7], in assay [10] and in assay [8].
For `C=CC(=O)NCOCC(C)C`, the outcome in assay [1], in assay [2], in assay [3], in assay [4], in assay [6] and in [9] was inactive. The result in [7], in [10] and in assay [8] was inactive.
With `O=C1CCCCCCCCCCCCCCO1`, the result in assay [1], in assay [2], in assay [3], in assay [4], in assay [6] and in assay [9] was inactive. The result in assay [7], in assay [10] and in [8] was inactive.
For `FC1(F)C(F)(F)C(F)(F)C2(F)C(F)(C1(F)F)C(F)(F)C(F)(F)C1(F)C(F)(F)C(F)(F)C(F)(F)C(F)(F)C12F` (stereo not given), the result in assay [1], in assay [2], in assay [3], in assay [4], in [6] and in assay [9] was inactive. Further, the compound was called inactive in assay [7], in [10] and in assay [8].
For the compound `CC(=O)OCC=Cc1ccccc1`, the result in assay [1], in assay [2], in assay [3], in assay [4], in assay [6] and in assay [9] was inactive. Moreover, the call in assay [7], in assay [10] and in [8] was inactive.
For `CN1Cc2c(N)cccc2C(c2ccccc2)C1` (stereo not given), the result in assay [1], in [2], in assay [3], in assay [4], in assay [6] and in assay [9] was inactive. In addition, the compound was classed as inactive in assay [7], in assay [10] and in [8].
For `CCCCCCCCCCN`, the result in assay [1], in assay [2], in assay [3], in assay [4], in [6] and in [9] was inactive. Also, the outcome in [7], in [10] and in [8] was inactive.
As for `O=C(O)CCCCCCCC(=O)O`, the result in assay [1], in assay [2], in [3], in [4], in [6] and in assay [9] was inactive. Besides, the result in assay [7], in assay [10] and in assay [8] was inactive.
Regarding `CC1CC(OC(=O)c2ccccc2O)CC(C)(C)C1` (stereo not given), the result in [1], in assay [2], in [3], in [4], in [6] and in assay [9] was inactive. Besides, the result in [7], in assay [10] and in [8] was inactive.
`CC(=O)OCc1ccc2c(c1)OCO2`: the result in assay [1], in [2], in [3], in assay [4], in [6] and in assay [9] was inactive. Further, the outcome in assay [7], in [10] and in assay [8] was inactive.
`C=CC(=O)OCCn1c(=O)n(CCOC(=O)C=C)c(=O)n(CCOC(=O)C=C)c1=O`: the AC50 in assay [1] is 18.9 µM (active); in [3], 11.2 µM (active); in assay [9], 52.4 µM (active). Moreover, the outcome in assay [2], in assay [4], in [6], in assay [7], in assay [10] and in assay [8] was inactive.
Regarding `O=C(O)c1cccc([N+](=O)[O-])c1`, the outcome in [1], in [2], in assay [3], in [4], in assay [6] and in assay [9] was inactive. In addition, the result in assay [7], in assay [10] and in [8] was inactive.
Regarding `O=C[C@H](O)[C@H](O)[C@H](O)CO`, the outcome in assay [1], in assay [2], in [3], in [4], in [6] and in [9] was inactive. Besides, the result in [7], in [10] and in assay [8] was inactive.
On to `CCCC[n+]1ccccc1`, for which the result in assay [1], in assay [2], in [3], in assay [4], in assay [6] and in [9] was inactive. Further, the compound was called inactive in assay [7], in assay [10] and in assay [8].
With `O=C(O)c1cn(-c2ccc(F)cc2)c2cc(N3CCNCC3)c(F)cc2c1=O`, the result in assay [1], in assay [2], in assay [3], in assay [4], in assay [6] and in assay [9] was inactive. The result in assay [7], in [10] and in [8] was inactive.
As to `CCOc1ccccc1OCC`, the outcome in assay [1], in [2], in assay [3], in assay [4], in assay [6] and in [9] was inactive. For the same compound, the call in assay [7], in assay [10] and in [8] was inactive.
On to `CC(C)(C#N)c1cc(Cn2cncn2)cc(C(C)(C)C#N)c1`, for which the result in assay [1], in [2], in assay [3], in [4], in assay [6] and in assay [9] was inactive. Further, the compound was called inactive in assay [7], in assay [10] and in assay [8].
As for `CCCCNC(=O)NS(=O)(=O)c1ccc(N)cc1`, the outcome in assay [1], in assay [2], in [3], in [4], in [6] and in assay [9] was inactive. Further, the compound was called inactive in [7], in [10] and in assay [8].
Take `CCN(CC)CCOC(=O)c1ccc(N)cc1`: the outcome in [1], in assay [2], in assay [3], in assay [4], in assay [6] and in assay [9] was inactive. Further, the compound was called inactive in assay [7], in [10] and in assay [8].
